DYRK1A inh: inhibitors of rat Dyrk1A kinase. Q63470. 310,000 compounds, 0.43% hits. inhibition, % at 12.5 µM. ADP-Glo luminescence, NFATc1 peptide; in the data active = inhibition above about 50%;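 note: plate controls were vehicle with enzyme for no effect and no enzyme for full effect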
dFosB activator: mouse delta FosB homodimer activation | purified delta FosB, TAMRA-CDK5 oligo fluorescence polarization; percent of positive-control signal above neutral wells | 340,000 compounds, 0.99% hits | P13346 | activation, % at 25 µM;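 active = mean activation above about 17%, with every replicate also reaching it, limit read from the data, passing the limit was not always enough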
Target sequence (P13346 whole entry, looked up): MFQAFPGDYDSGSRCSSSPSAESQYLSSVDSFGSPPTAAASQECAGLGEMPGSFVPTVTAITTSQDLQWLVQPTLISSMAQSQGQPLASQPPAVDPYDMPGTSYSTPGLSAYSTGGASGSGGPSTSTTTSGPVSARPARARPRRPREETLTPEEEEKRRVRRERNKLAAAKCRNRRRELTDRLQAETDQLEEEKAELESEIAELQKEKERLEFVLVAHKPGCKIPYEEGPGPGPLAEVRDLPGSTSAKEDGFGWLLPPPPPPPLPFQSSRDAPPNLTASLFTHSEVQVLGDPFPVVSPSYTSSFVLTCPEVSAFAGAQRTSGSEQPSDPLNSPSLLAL
esBAF inh: SWI/SNF esBAF complex inhibition; mouse ES cells, Bmi1-luciferase knock-in reporter, 24 h; 100% = twice the neutral-well signal; reporter increase, % at 12.5 µM; 350,000 compounds, 2% hits; AID 602393; in the data active = activation above about 40%;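 note: 0% = median of the plate's neutral control wells and 100% = double that signal; a rise in the Bmi1 reporter signal indicates esBAF inhibition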
SMARCA2 act: SMARCA2 function activation, primary screen | MG213 cells, MMTV-luciferase reporter, dexamethasone, overnight | activation, % at 9.1 µM | 370,000 compounds, 1% hits; in the data active = activation above about 7.8%;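 note: 0% = vehicle wells and 100% = reference activator wells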
CDK5 inh: blocks human CDK5/p35 kinase activity; Q00535+Q15078; Recombinant CDK5/p35, ADP-Glo luminescence, 60 min; inhibition, % at 10 µM; 330,000 compounds, 0.01% hits; AID 488839;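 active = highest replicate inhibition of at least 50% and at least 75% of replicates reaching 50%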;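 note: plate controls were DMSO neutral control for no effect and GW8510 at 10 µM for full effect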
Rtt109 HAT inh: blocks Candida albicans Rtt109/Vps75 acetyltransferase activity | purified Rtt109/Vps75, ThioGlo CoA-SH fluorescence, 4 h | inhibition, % at 34.9 µM | 330,000 compounds, 0.16% hits | AID 540336;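 active = inhibition of at least 50% in every replicate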
The depositor's hits bear a star; nt = no result shown. Most compounds without a hit are left out; they make up all but 3.2% or so of the library.

SMILES	DYRK1A inh	dFosB activator	esBAF inh	SMARCA2 act	CDK5 inh	Rtt109 HAT inh
CS(=O)(=O)c1cccc(C(=O)Nc2ccc3c(c2)OCCCO3)c1	-3	-2	58*	0	0	-13
COC(=O)c1ccc2nc(NC(=O)C(C)C)sc2c1	17	-9	nt	0	1	13
O=C(COc1ccc(Cl)cc1Cl)N1CCCCCC1	-2	6	48*	1	1	0
Nc1ccc(CSc2ccccc2)cc1	nt	0	54*	5	-1	0
COc1ccc(S(=O)(=O)N(C)C[C@H]2Oc3ccc(NC(=O)Cn4cnnn4)cc3CC(=O)N([C@@H](C)CO)C[C@@H]2C)cc1	nt	nt	2	nt	nt	nt
CCn1c(SCc2nc3ccccc3c(=O)[nH]2)nc2ccccc2c1=O	4	3	-5	2	-1	-2
COc1cccc(NC(=O)N[C@H]2CC[C@H](CC(=O)N3CCN(C)CC3)O[C@H]2CO)c1	nt	nt	1	nt	nt	nt
O=C(c1cc2ccccc2oc1=O)N1CCN(c2ncccn2)CC1	-10	-7	70*	nt	1	5
O=C(C[C@H]1C=C[C@@H](NC(=O)Nc2cccc(F)c2)[C@@H](CO)O1)NCC1CC1	nt	nt	0	nt	nt	nt
CN(C(=O)COC(=O)COc1ccc2c(c1)CCC2)c1c(N)n(Cc2ccccc2)c(=O)[nH]c1=O	-5	-18	-2	0	0	3
CC[C@H](C)Cc1cn([C@@H](CCCN=C(NC(=O)OC(C)(C)C)NC(=O)OC(C)(C)C)C(=O)NCCCCCCCCCCC(=O)N2CCN(C(=O)OC(C)(C)C)CC2)nn1	-2	33*	2	nt	0	0
COc1cccc(C(=O)N2C[C@H]3[C@@H](c4ccccc42)[C@@H](CO)N3C(C)=O)c1	nt	nt	1	nt	nt	nt
O=[N+]([O-])c1ccc(S(=O)(=O)Nc2cccc(-c3ccc(N4CCOCC4)nn3)c2)cc1	3	-5	27	4	0	26
CCN(CC)CCNC(=O)c1c(C)n(-c2ccccc2)c2cc(Br)c(OC)cc12	7	26*	nt	-1	0	6
COc1ccc(CCN2CC(C(=O)NCCc3ccccc3C(F)(F)F)CCC2=O)cc1 (centres undefined)	nt	-5	49*	0	nt	-6
O=C(C[C@H]1CC[C@H]2[C@@H](COC[C@H](O)CN2C(=O)Nc2ccc(Cl)c(Cl)c2)O1)NCc1ccncc1	nt	nt	2	nt	nt	nt
CC1(C)Cc2c(sc(NC(=O)Nc3ccccc3)c2C(N)=O)CO1	3	-2	55*	2	1	12
COc1ccccc1NC(=O)c1nnn(CC(=O)Nc2cccc(SC)c2)c1N	8	2	4	-4	1	1
O=C(O)c1ccc(N/N=C/c2cccc(C(F)(F)F)c2)cc1	8	2	92*	-1	1	8
O=C(O)c1ccc(NC2=C/C(=N/S(=O)(=O)c3cccs3)c3ccccc3C2=O)cc1	nt	nt	-6	-6	nt	nt
O=C(NCCc1ccccc1)C1=COCCO1	-4	-4	48*	5	-2	6
CC1(C)CCc2cc(-c3ccnc(=S)[nH]3)ccc2O1	3	6	nt	7	2	-1
Cc1nc(C(=O)Nc2ccccc2)sc1C1(C)CC(c2cccnc2)=NO1 (centres undefined)	5	-10	46*	1	0	-5
Cc1cc(OCc2cc(C(=O)NC(C)c3cnn(C)c3)no2)cc(C)c1Cl (centres undefined)	nt	nt	72*	4	nt	nt
CN1c2ccc(-c3cccc(C#N)c3)cc2[C@@H]2[C@@H](CCN2S(=O)(=O)c2ccccc2)[C@@H]1CO	nt	nt	9	nt	nt	nt
SMILES	DYRK1A inh	dFosB activator	esBAF inh	SMARCA2 act	CDK5 inh	Rtt109 HAT inh
C[C@H](CO)N1C[C@H](C)[C@H](CN(C)C)Oc2cc(-c3cccc(C#N)c3)ccc2S1(=O)=O	nt	nt	0	nt	nt	nt
COCC(=O)Nc1ccc2c(c1)C(=O)N(C)C[C@H](OC)[C@H](C)CN(CC1CCCCC1)[C@@H](C)CO2	nt	nt	-3	nt	nt	nt
O=C(Cc1ccccc1)Nc1ccc(-c2nnc(-c3ccco3)o2)cc1	1	2	14	1	0	-10
Cc1noc(C)c1NC(=O)N(C)C[C@@H]1Oc2ncc(C#CC3CC3)cc2C(=O)N([C@@H](C)CO)C[C@H]1C	nt	nt	52*	nt	nt	nt
COc1ccc(CNC(=O)c2cccc(N3CCCC3=O)c2)cc1	-10	-4	0	-3	0	0
COc1ccccc1-c1cnc2c(c1)C(=O)N([C@H](C)CO)C[C@@H](C)[C@@H](CN(C)C(=O)c1cccnc1)O2	nt	nt	-15	nt	nt	nt
C[C@H](CO)N1C[C@H](C)[C@H](CN(C)S(=O)(=O)c2ccc(Cl)cc2)Oc2ccc(NC(=O)Cc3ccccc3)cc2CC1=O	nt	nt	2	nt	nt	nt
Cc1noc(C)c1S(=O)(=O)N(C)C[C@H]1OCCCC[C@@H](C)Oc2ccc(NS(=O)(=O)c3cccs3)cc2C(=O)N([C@@H](C)CO)C[C@@H]1C	nt	nt	0	nt	nt	nt
COc1ccc(CN(C)C[C@@H]2OCCCC[C@H](C)Oc3ccc(NC(=O)NC(C)C)cc3C(=O)N([C@@H](C)CO)C[C@@H]2C)cc1	nt	nt	-8	nt	nt	nt
c1ccc(Nc2nc(N3CCCC3)nc(N3CCOCC3)n2)cc1	17	-3	-8	0	-1	6
Cc1ccc(-c2nnc(-c3ccccc3Br)o2)cc1	2	-13	-11	4	1	2
CCOC(=O)c1ccc(NS(=O)(=O)N2CCCCCC2)cc1	0	-10	47*	0	0	-3
O=C(O)c1cccc(-c2csc(C(O)c3ccccc3)n2)c1 (centres undefined)	nt	nt	43*	-4	nt	nt
C[C@@H]1CN([C@@H](C)CO)C(=O)c2cc(C#CC3(O)CCCC3)cnc2O[C@@H]1CN(C)C(=O)Cc1cccnc1	nt	nt	-1	nt	nt	nt
Cc1ccccc1-c1ccc2c(c1)O[C@H](CN(C)Cc1ccc(C(=O)O)cc1)[C@@H](C)CN([C@@H](C)CO)S2(=O)=O	nt	nt	0	nt	nt	nt
CNC(=O)c1c(NC(=O)c2nc3ccccc3s2)sc2c1CCC2	4	-5	75*	nt	-1	0
COC(=O)c1cccc(N2C(=O)C(Cl)=C(N3CCOCC3)C2=O)c1	1	4	2	0	2	115*
CSCCC(=O)Nc1ccc(C(C)=O)cc1	-4	-4	53*	4	1	4
CCC(C)(C)C1CCC(=NNC(=O)c2ccoc2C)CC1 (centres undefined)	-10	-5	20	11*	0	4
O=S(=O)(c1ccc(OCC(O)CNC23CC4CC(CC(C4)C2)C3)c(Cl)c1)N1CCOCC1 (centres undefined)	-3	-5	-6	7.8*	0	-1
CC[n+]1c(/C=C/c2c[nH]c3ccccc23)ccc2cc(C)ccc21	11	12	nt	-8	3	84*
CC1CCCC(C)N1C(=O)CSc1nc2ccccc2s1 (centres undefined)	4	-6	75*	1	-1	nt
C[C@H](CO)N1C[C@H](C)[C@H](CN(C)Cc2cccc(F)c2)Oc2ncc(C#C[C@@H](C)O)cc2C1=O	nt	nt	-1	nt	nt	nt
CCOC(=O)c1c(C)n(-c2ccc(C)cc2)c2ccc(OCC(O)CNCC3CCCO3)cc12 (centres undefined)	3	30*	nt	nt	-1	64*
C[C@@H]1CN([C@@H](C)CO)C(=O)Cc2cc(NS(=O)(=O)c3cn(C)cn3)ccc2O[C@H]1CN(C)C(=O)Nc1cccc2ccccc12	nt	nt	2	nt	nt	nt
CN1[C@@H]2Cn3c(ccc(-c4cccc(F)c4)c3=O)[C@H]1[C@@H](C(=O)NCc1ccccc1)[C@@H]2CO	nt	nt	4	nt	nt	nt
O=C(NNC(=O)c1cccs1)c1cccc(F)c1	3	-1	8	0	0	-5
Cn1c2ccccc2c(=O)c2ccc(-c3ccc4c(c3)OCO4)cc21	19	-1	49*	6	2	-3

Screens from PubChem.
